NPR1 antag: antagonists of human natriuretic peptide receptor Npr1. Potency, µM (titrated, usually from 46.3 µM), for inactives: top-dose activity change, negative = inhibition, actives largely listed as inhibitors. P16066. HEK293 hNpr1 GloSensor cGMP, ANP-stimulated luminescence. 76,000 tested, 1.6% active; calls by dose curve; further: nearly all actives have a fitted effect of over 60% in size
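Compound pre-incubated 30 min at room temperature on GloSensor-loaded HEK293 cells stably carrying hNpr1 and the pGS-40F cGMP biosensor. Stimulation uses hNppA at 0.1 nM final; luminescence is taken at baseline and 20 min post-agonist.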
Luciferase inh: Photinus pyralis luciferase inhibition. AID 1347043. 76,000 tested, 2.5% active. Potency, µM (top dose mostly 115 µM), usual class: inhibitors. P08659. purified P. pyralis luciferase, luminescence, biochemical; further: nearly all actives have a fitted effect of over 65% in size
Target sequence (P08659 whole entry, looked up): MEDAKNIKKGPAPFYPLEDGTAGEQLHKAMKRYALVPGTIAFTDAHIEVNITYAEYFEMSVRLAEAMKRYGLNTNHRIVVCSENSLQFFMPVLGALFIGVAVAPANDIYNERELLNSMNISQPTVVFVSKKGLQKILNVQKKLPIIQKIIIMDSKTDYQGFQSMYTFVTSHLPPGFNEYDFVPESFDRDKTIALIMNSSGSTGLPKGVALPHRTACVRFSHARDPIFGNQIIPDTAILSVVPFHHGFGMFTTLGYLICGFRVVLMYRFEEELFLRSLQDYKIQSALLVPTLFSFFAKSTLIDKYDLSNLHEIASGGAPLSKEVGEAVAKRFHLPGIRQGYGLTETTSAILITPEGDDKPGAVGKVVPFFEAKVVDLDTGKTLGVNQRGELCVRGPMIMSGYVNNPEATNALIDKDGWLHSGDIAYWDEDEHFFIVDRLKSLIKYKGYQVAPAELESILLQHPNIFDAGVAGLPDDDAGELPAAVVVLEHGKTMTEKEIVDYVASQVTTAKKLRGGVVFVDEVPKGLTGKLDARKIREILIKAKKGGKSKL
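FLuc 10nM, D-luciferin 10uM, ATP 10uM, Mg acetate 10mM, Tris acetate pH 7.5, Tween/BSA; cpd qHTS; enzyme added last; CCD luminescence.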
NIH3T3 tox: kills NIH 3T3 cells. AID 1345082. NIH 3T3 viability, CellTiter-Glo ATP luminescence, 48-72 h. 94,000 tested, 4.3% active. Potency, µM (series often up to 96.7 µM), inactives show at the highest dose activity change, negative = cytotoxicity, hits mostly inhibitors; further: nearly all actives have a fitted effect of over 55% in size
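Cytotoxicity is measured as loss of cellular ATP: NIH 3T3 cells (400/well) are exposed to compound for 48 or 72 hr at 37 °C, then CellTiter-Glo luminescence is imaged after 10 min at room temperature.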
HEK293 viab: reduces viability of HEK-293 SNCA reporter cells; 150,000 tested, 0.12% active; Potency, µM (doses to about 57.1 µM), for inactives: at the top dose activity change, negative = cytotoxicity, usual class: cytotoxic; HEK-293-SNCA-luc viability, GF-AFC fluorescence, 24 h;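 further: 0% = DMSO-treated cells and -100% = medium-only wells without cells; nearly all actives have a fitted effect of over 30% in size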
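HEK-293-SNCA-luc cells (1500/well) plated 24 h, then exposed 24 h to a dilution series; GF-AFC added 30 min at 37C, fluorescence 405/540 nm; normalised to medium-only and DMSO wells, Hill fit.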
HEK293 tox: cytotoxic compounds in HEK 293 cells; HEK 293 viability, ATP luminescence (CellTiter-Glo), 48-72 h; Potency, µM (highest dose often 115 µM), for inactives: top-dose activity change, negative = cytotoxicity, hits mostly inhibitors; 94,000 tested, 6.6% active; AID 1345083; further: nearly all actives have a fitted effect of over 60% in size
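Viability of HEK 293 cells, plated at 250 cells/well, was judged by cellular ATP after compound treatment for 48 or 72 hr. Luminescence was imaged 10 min after CellTiter-Glo addition at room temperature.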
SNCA expr inh: inhibitors of alpha-synuclein (SNCA) gene expression | Potency, µM (doses to about 57.2 µM), for the others: at the highest dose activity change, negative = inhibition, actives largely listed as inhibitors | HEK-293 SNCA-luciferase knock-in, luminescence, 24 h | 140,000 tested, 0.17% active;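 further: plate controls were DMSO cells for no effect and cell-free wells for full effect; nearly all actives have a fitted effect of over 45% in size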
Active calls of the source: *; i = inactive; ? = inconclusive; nt = no result shown; [ ] = dose if it differs, or a comment. The list is not random: actives were taken first. Their share in the collection is about 7.2%. Unless noted, the call rests on the fitted dose curve; in most records, active means well fitted curve in the direction sought with a large enough effect; inconclusive means small, poorly fitted or top-dose-only effect, or another doubt; inactive means no such curve, though single readings can be large; an effect the other way counts as inactive or inconclusive. Unless noted, on the % scale 0 is the no-effect control and ±100 the full control effect; potency means the concentration at half of the fitted maximal effect.

SMILES	NPR1 antag	Luciferase inh	NIH3T3 tox	HEK293 viab	HEK293 tox	SNCA expr inh
CC1=C[C@@H](CNCc2ccncc2)[C@H](C(C)C)C[C@H]1Cc1nnc(-c2ccccc2F)o1	?	i	?	?	20µM*	?
COc1cccc2c1OCC(C(=O)N1CCC(NS(C)(=O)=O)CC1)C2 (stereo unspecified)	3%	i	-13%	6%	-10%	-11%
O=C(Cc1cccnc1)N1CCCCCCn2c(nnc2-c2ccc(F)cc2)CC1	-3%	i	-17%	-1%	i	-3%
COc1ccc2[nH]c3c(c2c1)CCNC31CCN(C(=O)c2ccccc2F)CC1	4%	i	?	-7%[12.5 µM]	?	-4%
CCC1c2nccn2CCCN1C(=O)CCc1c(C)nn(C)c1C (stereo unspecified)	-2%	i	0%	1%	i	26%
O=C(CCc1ccc2c(c1)CCO2)Nc1ccc2c(c1)C(=O)N1CCC[C@H]1C(=O)N2	1%	i	?	6%	?	2%
CC1=C[C@@H](CNC(=O)C(C)(C)C)[C@H](C(C)C)C[C@H]1Cc1nnc(-c2ccncc2)o1	-29%[70.6 µM]	i	-20%[174 µM]	?	79µM*	-30%[87.6 µM]
CN1c2cc(C(=O)N3CCN(c4ccccc4)CC3)ccc2C(=O)N2CCCCCC21 (stereo unspecified)	-1%	i	?	-3%[12.5 µM]	?	-12%
CCCc1noc(-c2ccn3c(CNC(=O)c4cc(Cl)ccc4F)nnc3c2)n1	-2%	i	-14%	6%	-3%	93%
Cc1ccsc1-c1[nH]nc2ncc(-c3ccc(F)cc3)nc12	-10%[70.6 µM]	i	?	13%[87.6 µM]	71µM*	15%[87.6 µM]
COc1ccccc1N1CCCc2ncc(C(=O)N3CCC[C@@H]3c3ccc(F)cc3)cc21	-16%[70.6 µM]	i	89µM*	-18%[87.6 µM]	?	13%[87.6 µM]
CN1CCC2(C1)CN(Cc1ccccc1)c1ccc(C(=O)Nc3ccc(F)cc3)cc12 (stereo unspecified)	-1%[70.6 µM]	i	25µM*	-15%[87.6 µM]	40µM*	12%[87.6 µM]
COCCc1nncn1C1CCN(S(=O)(=O)c2ccc(F)c(C)c2)CC1	0%	i	-10%	11%	5%	8%
O=c1cc(-c2ccccn2)oc2c(NC3CCOCC3)nccc12	-1%[70.6 µM]	i	14µM*	-1%[87.6 µM]	-17%[172 µM]	-11%[87.6 µM]
CC(NC(=O)C1(N2CCCCC2)Cc2ccccc2C1)c1cnn(C)c1 (stereo unspecified)	9%	i	-17%	4%	-25%	82%
CC(C)CNC(=O)N1CCCC(c2noc(COc3ccccc3)n2)C1 (stereo unspecified)	-18%	i	?	-7%[12.5 µM]	?	43%
CN(C(=O)[C@@H]1C[C@@H](c2ccc(F)cc2)N([S+](=O)([O-])c2ccccc2)C1)c1ccccc1	-25%[70.6 µM]	i	35µM*	?	?	6%[87.6 µM]
Cc1nn(-c2ccccc2[N+](=O)[O-])c(C)c1[C@@H]1C=C[C@@H](NCc2ccc(C(C)C)cc2)C1	?	i	?	20µM*	20µM*	1%[87.6 µM]
CCn1ccnc1CN1CCCC(CO)(Cc2cccc(Cl)c2)C1 (stereo unspecified)	-16%	i	?	-4%	?	-9%
COCCNC(=O)C1CCCN(c2nccc(Nc3ccc(C)cc3)n2)C1 (stereo unspecified)	nt	nt	?	-2%[12.5 µM]	?	-4%
CCOC(=O)C1(Cc2cccc(C(F)(F)F)c2)CCN(Cc2cn(CC)nc2C)CC1	?	i	?	-6%	20µM*	?
COc1ccccc1C(=O)Nc1ccc(-c2nc3cc(C)cc(C)c3o2)cc1	nt	nt	nt	-3%	nt	50%
COCCNC(=O)C[C@@H]1C[C@H]2O[C@H](CN(C)C)[C@@H](O)[C@H]2O1	-5%[70.6 µM]	i	0%[174 µM]	2%[87.6 µM]	2%[172 µM]	-29%[87.6 µM]

Source: PubChem BioAssay
